# Test results published in PubChem BioAssay (EPA / NIEHS).
# Records with an inconclusive call do not appear. Active and inactive are the calls of the source. The calls were made as follows, unless noted: active = hit-call score of the fitted dose curve at least 0.9, where 1 is the maximum; inactive = score below 0.9.
# What was measured:
# [1] = IUF_NPC2c_oligodendrocyte_migration_120hr: Leibniz Research Institute for Environmental Medicine (IUF) 120-hour Neural Progenitor Cell Migration Assay for Oligodendrocyte Migration (NPC2c) (AID 2284297)
# Method in brief: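 Read-out is the mean distance of O4-positive oligodendrocytes from the sphere core edge at 120 h, normalized to radial glia migration and fitted in the gain direction against DMSO. Spheres of primary human neural progenitors differentiated on laminin under continuous compound exposure.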
# [2] = IUF_NPC2a_radial_glia_migration_120hr: Leibniz Research Institute for Environmental Medicine (IUF) 120-hour Neural Progenitor Cell Migration Assay for Radial Glia Migration (NPC2a) (AID 2284298)
# Method in brief: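 Readout: distance in um from sphere core edge to migration-area edge, derived from Hoechst nuclei density with a threshold-defined polynomial boundary. Spheres: hNPC, GW 16-19, 0.3 mm, on PDL/laminin; exposure 5 days; DMSO is baseline.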
# [3] = IUF_NPC2a_radial_glia_migration_72hr: Leibniz Research Institute for Environmental Medicine (IUF) 72-hour Neural Progenitor Cell Migration Assay for Radial Glia Migration (NPC2a) (AID 2284299)
# Method in brief: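 Spheres of human primary neural progenitors migrate on poly-D-lysine/laminin under compound exposure at 37C, 5% CO2. The 72 h radial glia migration distance comes from brightfield images, measured manually.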
# [4] = IUF_NPC2b_neuronal_migration_120hr: Leibniz Research Institute for Environmental Medicine (IUF) 120-hour Neural Progenitor Cell Migration Assay for Neuron Migration (NPC2b) (AID 2284300)
# Method in brief: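 Read-out is mean distance from sphere edge to each TUBB3-positive neuron at 120 h, expressed relative to radial glia migration distance and to DMSO baseline. Single 0.3 mm human NPC spheres differentiated on laminin under continuous compound exposure.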
# [5] = IUF_NPC3_neuronal_differentiation_120hr: Leibniz Research Institute for Environmental Medicine (IUF) 120-hour Neuronal Differentiation Assay (NPC3) (AID 2284301)
# Method in brief: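 Value is percent TUBB3-positive neurons among Hoechst-stained nuclei in the migration area, scored by trained CNN after 120 h differentiation. Primary hNPC spheres on poly-D-lysine/laminin, N2 medium, continuous dosing from day 0, half-refeed day 3; DMSO reference.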
# [6] = IUF_NPC4_neurite_length_120hr: Leibniz Research Institute for Environmental Medicine (IUF) 120-hour Neuronal Morphology Assay for Neurite Length (NPC4) (AID 2284302)
# Method in brief: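 Neurite length, the mean in um across TUBB3-stained neurons, is derived by skeletonization of high-content images after 120 h differentiation. Compound exposure, 7 concentrations plus solvent control, ran from plating of hNPC spheres on poly-D-lysine/laminin, with medium half-replaced on day 3.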
# [7] = IUF_NPC5_oligodendrocyte_differentiation_120hr: Leibniz Research Institute for Environmental Medicine (IUF) 120-hour Oligodendrocyte Differentiation Assay (NPC5) (AID 2284304; active = hit-call score of the fitted dose curve at least 0.9, where 1 is the maximum;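 also: primary human fetal neural progenitor spheres plated to migrate and differentiate; share of O4-positive cells among Hoechst nuclei found by CNN image analysis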)
# Method in brief: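 Oligodendrocyte differentiation was scored after 120 h as the O4-positive share of Hoechst-stained nuclei across the neurosphere migration area, using a trained convolutional neural network on high-content fluorescence images. Human fetal neural progenitor spheres were dosed from day 0, normalised to DMSO.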
# [8] = IUF_NPC4_neurite_area_120hr: Leibniz Research Institute for Environmental Medicine (IUF) 120-hour Neuronal Morphology Assay for Neurite Area (NPC4) (AID 2284305; active = hit-call score of the fitted dose curve at least 0.9, where 1 is the maximum)
# Method in brief: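 Neurite area (pixels, nuclei excluded) of TUBB3-positive neurons from hNPC spheres differentiating 5 days under continuous exposure at 37 C, 5% CO2. High-content imaging; loss of signal versus DMSO control across 7 concentrations.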
# [9] = IUF_NPC2-5_cytotoxicity_120hr: Cytotoxicity Assessment at 120 hours in the Leibniz Research Institute for Environmental Medicine (IUF) Neural Progenitor Cell Migration and Differentiation Assay (NPC2-5) (AID 2284307; active = hit-call score of the fitted dose curve at least 0.9, where 1 is the maximum;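 as to AC50: LDH released into supernatant as membrane damage marker via resorufin fluorescence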)
# Method in brief: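 Sphere plating starts differentiation and exposure together at day 0. Compound solution is half-replaced on day 3. At 120 h, medium supernatant is taken for an LDH membrane-integrity read based on resazurin reduction to resorufin fluorescence.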
# [10] = IUF_NPC2-5_cell_number_120hr: Cell Number Assessment at 120 hours in the Leibniz Research Institute for Environmental Medicine (IUF) Neural Progenitor Cell Migration and Differentiation Assay (NPC2-5) (AID 2284308);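 also: count of Hoechst-stained nuclei in migration zone around plated human neural progenitor spheres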
# Method in brief: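 hNPC spheres, one per well, PDL/laminin, N2 medium, 37C, 5% CO2. Dosing day 0 → half-medium change with fresh compound day 3 → fix 120 h. Readout: Hoechst+ nuclei count, migration area; 7 concentrations plus solvent control.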
# [11] = VALA_TUBIPS_Agonist_TubuleLength: VALA Sciences human iPS-derived Endothelial Tubule Formation (TUBIPS) Agonism Assay (AID 2284311; active = hit-call score of the fitted dose curve at least 0.9, where 1 is the maximum)
# Method in brief: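 Agonist-mode readout is the gain in imaged tubule length versus DMSO baseline. It was measured by fluorescence high-content imaging 72 h after dosing human iPSC-derived endothelial cells.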
# [12] = IUF_NPC2-5_viability_120hr: Viability Assessment at 120 hours in the Leibniz Research Institute for Environmental Medicine (IUF) Neural Progenitor Cell Migration and Differentiation Assay (NPC2-5) (AID 2284312)
# Method in brief: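 Alamar blue resorufin fluorescence read after 5 days of differentiation, with compound present from day 0 and replenished at day 3. Primary hNPC spheres on laminin-coated plates, 37C; seven concentrations plus solvent control, fitted against DMSO.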
# [13] = VALA_TUBIPS_Antagonist_TubuleLength: VALA Sciences human iPS-derived Endothelial Tubule Formation (TUBIPS) Antagonist Assay (AID 2284313; active = hit-call score of the fitted dose curve at least 0.9, where 1 is the maximum)
# Method in brief: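 Tubule length was quantified by high-content imaging of CD31- and nuclear-stained cells, with 0.1% DMSO as neutral and 100 uM suramin as inhibition control. Compounds were applied for 3 days, in 10 ng/ml VEGF, to cultures pre-grown 3 days.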
# [14] = read-out: Plasminogen activator inhibitor-1 (PAI1), SERPINE1 (gene 5054); test: BSK_MyoF_PAI1: BioMAP Diversity Plus: MyoF Assay for Plasminogen activator inhibitor-1 (PAI1) Biomarker Activity (AID 2284256); details: primary human lung fibroblasts;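 also: PAI-1 protein level measured by ELISA in fibroblast cultures; PAI-1 read 24 h after compound addition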
# Method in brief: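 Primary human lung fibroblasts are dosed and incubated 24 h. PAI-1 is then measured by ELISA, while parallel cultures undergo SRB staining for overt cytotoxicity. Increases over DMSO define activity.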
# [15] = read-out: Interleukin-8 (IL8), CXCL8 (gene 3576); test: BSK_MyoF_IL8: BioMAP Diversity Plus: MyoF Assay for Interleukin-8 (IL8) Biomarker Activity (AID 2284261); details: primary human lung fibroblasts
# Method in brief: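 IL-8 levels were measured by ELISA in human lung fibroblasts harvested 24 h after compound addition. Responses were analysed as gain of signal over the DMSO baseline.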
# Decorin, DCN (gene 1634) = test: BSK_MyoF_Decorin: BioMAP Diversity Plus: MyoF Assay for Decorin Biomarker Activity (AID 2284265); details: primary human lung fibroblasts
# Method in brief: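 Compound is added to lung fibroblast cultures; cells incubate 24 h; decorin is then measured by ELISA; the response is analysed upward against DMSO controls.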
# [16] = BSK_MyoF_SRB: Viability Assessment in the BioMAP Diversity Plus: MyoF Assay (AID 2284267); details: primary human lung fibroblasts;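 also: total protein by SRB absorbance in parallel cultures as cytotoxicity measure; cells assessed 24 h after compound addition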
# Method in brief: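 In this viability endpoint, fibroblasts from human lung are treated for 24 h, TCA-fixed, SRB-stained (0.1%) and read at 560 nm. Gain of signal relative to DMSO defines activity.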
# [17] = read-out: Matrix Metallopeptidase 1 (MMP1), MMP1 (gene 4312); test: BSK_MyoF_MMP1: BioMAP Diversity Plus: MyoF Assay for Matrix Metallopeptidase 1 (MMP1) Biomarker Activity (AID 2284268); details: primary human lung fibroblasts
# Method in brief: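 Lung fibroblast cultures were dosed with test chemicals and, after 24 h, MMP1 levels were measured by ELISA; responses were referenced to DMSO and analysed for increases.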
# [18] = read-out: TIMP metallopeptidase inhibitor 1 (TIMP1), TIMP1 (gene 7076); test: BSK_MyoF_TIMP1: BioMAP Diversity Plus: MyoF Assay for TIMP metallopeptidase inhibitor 1 (TIMP1) Biomarker Activity (AID 2284269); details: primary human lung fibroblasts
# Method in brief: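 Fibroblasts from human lung are dosed with chemical, cultured 24 h, and assayed for TIMP-1 by ELISA. Increases over the DMSO baseline are scored, with SRB total-protein staining run in parallel for cytotoxicity.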
# [19] = VALA_TUBHUV_Agonist_CellCount: Viability Assessment in the VALA Sciences human Umbilical Vein Endothelial Tubule Formation (TUBHUV) Agonism Assay (AID 2284309; active = hit-call score of the fitted dose curve at least 0.9, where 1 is the maximum)
# Method in brief: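 Viability endpoint by fluorescent imaging of fixed nuclear/CD31-stained HUVEC–HDF co-cultures. Readout is cell count, fitted upward against 0.1% DMSO. Compound exposure was 72 h in 10 ng/ml VEGF, after 3-day co-culture priming.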
structure (smiles),measurement,setting,value
N#Cc1nn(-c2c(Cl)cc(C(F)(F)F)cc2Cl)c(N)c1S(=O)C(F)(F)F (stereo not drawn),outcome,[1],inactive
same,AC50,[2],18.8 µM (active)
same,outcome,[3],inactive
same,outcome,[4],inactive
same,outcome,[5],inactive
same,AC50,[6],13.5 µM (active)
same,AC50,[7],1.99 µM (active)
same,AC50,[8],14.3 µM (active)
same,outcome,[9],inactive
same,AC50,[10],14.2 µM (active)
same,outcome,[11],inactive
same,outcome,[12],inactive
same,outcome,[13],inactive
CCCCC(CC)COC(=O)c1ccccc1C(=O)OCC(CC)CCCC (stereo not drawn),outcome,[1],inactive
same,outcome,[2],inactive
same,outcome,[3],inactive
same,outcome,[4],inactive
same,outcome,[5],inactive
same,outcome,[6],inactive
same,outcome,[7],inactive
same,outcome,[9],inactive
same,outcome,[10],inactive
same,outcome,[12],inactive
CCCCOC(=O)c1ccccc1C(=O)OCCCC,outcome,[1],inactive
same,outcome,[2],inactive
same,outcome,[3],inactive
same,outcome,[4],inactive
same,outcome,[5],inactive
same,outcome,[6],inactive
same,outcome,[9],inactive
same,outcome,[10],inactive
same,outcome,[12],inactive
COC(=O)N(OC)c1ccccc1COc1ccn(-c2ccc(Cl)cc2)n1,outcome,[1],inactive
same,AC50,[2],3.18 µM (active)
same,AC50,[3],3.44 µM (active)
same,outcome,[4],inactive
same,AC50,[5],0.0497 µM (active)
same,AC50,[6],0.328 µM (active)
same,AC50,[7],2.16 µM (active)
same,AC50,[8],0.167 µM (active)
same,AC50,[9],2.12 µM (active)
same,AC50,[10],3.23 µM (active)
same,AC50,[12],1.55 µM (active)
CCOc1cc(Oc2ccc(C(F)(F)F)cc2Cl)ccc1[N+](=O)[O-],outcome,[1],inactive
same,outcome,[2],inactive
same,outcome,[3],inactive
same,outcome,[4],inactive
same,outcome,[5],inactive
same,outcome,[6],inactive
same,AC50,[7],5.26 µM (active)
same,outcome,[8],inactive
same,outcome,[9],inactive
same,outcome,[10],inactive
same,outcome,[12],inactive
COP(=S)(OC)Oc1nc(Cl)c(Cl)cc1Cl,outcome,[1],inactive
same,outcome,[2],inactive
same,outcome,[3],inactive
same,outcome,[4],inactive
same,outcome,[5],inactive
same,outcome,[6],inactive
same,outcome,[7],inactive
same,outcome,[9],inactive
same,outcome,[10],inactive
same,outcome,[12],inactive
COc1cnc(OC)n2nc(NS(=O)(=O)c3c(OCC(F)F)cccc3C(F)(F)F)nc12,outcome,[14],inactive
same,outcome,[15],inactive
same,outcome,"Decorin, DCN (gene 1634)",inactive
same,outcome,[16],inactive
same,outcome,[17],inactive
same,outcome,[18],inactive
COP(N)(=O)SC (stereo not drawn),outcome,[1],inactive
same,outcome,[2],inactive
same,outcome,[3],inactive
same,outcome,[4],inactive
same,outcome,[5],inactive
same,outcome,[6],inactive
same,outcome,[7],inactive
same,outcome,[8],inactive
same,outcome,[9],inactive
same,outcome,[10],inactive
same,outcome,[12],inactive
CCOC(=O)CC(SP(=S)(OC)OC)C(=O)OCC (stereo not drawn),outcome,[1],inactive
same,outcome,[2],inactive
same,outcome,[3],inactive
same,outcome,[4],inactive
same,outcome,[5],inactive
same,outcome,[6],inactive
same,outcome,[8],inactive
same,outcome,[9],inactive
same,outcome,[10],inactive
same,outcome,[12],inactive
CNC(=O)ON=CC(C)(C)SC,outcome,[1],inactive
same,outcome,[2],inactive
same,outcome,[3],inactive
same,outcome,[4],inactive
same,outcome,[5],inactive
same,outcome,[6],inactive
same,outcome,[7],inactive
same,outcome,[8],inactive
same,outcome,[9],inactive
same,outcome,[10],inactive
same,outcome,[12],inactive
CC(C)(C)c1ccc(CSc2cnn(C(C)(C)C)c(=O)c2Cl)cc1,outcome,[1],inactive
same,AC50,[2],3.31 µM (active)
same,outcome,[3],inactive
same,outcome,[4],inactive
same,outcome,[5],inactive
same,outcome,[6],inactive
same,AC50,[7],0.0866 µM (active)
same,outcome,[8],inactive
same,outcome,[9],inactive
same,outcome,[10],inactive
same,AC50,[19],20.3 µM (active)
same,outcome,[12],inactive
same,outcome,[13],inactive
C=CC1(C)OC(=O)N(c2cc(Cl)cc(Cl)c2)C1=O (stereo not drawn),outcome,[1],inactive
same,outcome,[2],inactive
same,outcome,[3],inactive
same,outcome,[4],inactive
same,outcome,[5],inactive
same,outcome,[6],inactive
same,outcome,[7],inactive
same,outcome,[9],inactive
same,outcome,[10],inactive
same,outcome,[12],inactive
Cc1ccc(-c2c(Cl)nc(C#N)n2S(=O)(=O)N(C)C)cc1,AC50,[1],23.9 µM (active)
same,AC50,[2],33.6 µM (active)
same,AC50,[3],25.9 µM (active)
same,AC50,[4],30.8 µM (active)
same,AC50,[5],31.3 µM (active)
same,AC50,[6],12.5 µM (active)
same,AC50,[7],33.9 µM (active)
same,AC50,[8],26.1 µM (active)
same,AC50,[9],33 µM (active)
same,AC50,[10],13.2 µM (active)
same,AC50,[12],11.7 µM (active)
CO/C=C(/C(=O)OC)c1ccccc1Oc1cc(Oc2ccccc2C#N)ncn1,outcome,[1],inactive
same,outcome,[2],inactive
same,outcome,[3],inactive
same,outcome,[4],inactive
same,outcome,[5],inactive
same,outcome,[6],inactive
same,outcome,[7],inactive
same,outcome,[8],inactive
same,outcome,[9],inactive
same,outcome,[10],inactive
same,outcome,[12],inactive
CN(C)C(=S)SSC(=S)N(C)C,AC50,[1],28.1 µM (active)
same,AC50,[2],47.3 µM (active)
same,AC50,[3],11.4 µM (active)
same,AC50,[4],58.7 µM (active)
same,AC50,[5],13.5 µM (active)
same,AC50,[6],17.7 µM (active)
same,AC50,[7],26 µM (active)
same,AC50,[8],27.5 µM (active)
same,AC50,[9],13 µM (active)
same,AC50,[10],26.1 µM (active)
same,AC50,[12],29.1 µM (active)
